“And” between values parts separate entries of the source, which are not always exact repeats. Equal entries are not always repeated. Compounds without any hit were thinned out: in the full panel of roughly 83,000, 20% have a hit.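 Note: values are percent growth. 100 is the growth of untreated cells, values between 100 and 0 indicate rising inhibition; between -100 and 0 indicates cell death.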 The source made the active and inactive calls. The calls were made as follows: active = growth percent below 10; inactive = the rest.
These molecules were tested on MDA-MB-468 breast (assay: NCI-60 one-dose screen, 48 h (100 = growth as untreated, 0 = no growth, -100 = all killed)). Details: 10 µM unless noted.

SMILES | growth
COc1ccc2nc(-c3ccc(Cl)cc3)cc(-c3nnc(SCC(=O)Nc4ccc(/C(C)=N\O)cc4)o3)c2c1 | 58.4% (inactive)
COc1cc2nc(N3CCN(C(=O)C4COc5ccccc5O4)CC3)nc(N)c2cc1OC (stereo unspecified) | 78.2% (inactive) and 104% (inactive)
O=C(C[n+]1ccn(CC(OCc2ccc(Cl)cc2Cl)c2ccc(Cl)cc2Cl)c1)c1ccc(F)cc1 (stereo unspecified) | -77.2% (active)
CCCCCCCCSc1ncnc2c1ncn2CO | 11.9% (inactive)
Cn1c(=O)c2[nH]c(NN)nc2n(C)c1=O | 122% (inactive)
COc1cc(/C=N/NC(=O)c2cn(C3CC3)c3c(OC)c(N4CC5CCCNC5C4)c(F)cc3c2=O)ccc1O (stereo unspecified) | 54.8% (inactive)
COC(=O)C1=COC(C)C2C[n+]3ccc4c([nH]c5ccccc54)c3CC12 (stereo unspecified) | 94.2% (inactive) and 85.8% (inactive)
Fc1cc2c(cc1Cl)N(c1ncnc3ccc(-c4cnc5[nH]ncc5c4)cc13)CC2 | 49.5% (inactive)
COc1ccc(CC(C)=C(c2ccc(OCCN3CCCC3)cc2)c2ccc(OCCN3CCCC3)cc2)cc1 | -85.2% (active)
CCCCCCNC(=O)Oc1ccc(/C(=C(/C)c2ccccc2)c2ccc(OCCN(C)C)cc2)cc1 | 71.5% (inactive)
Cn1c(=O)c2[nH]c(C3CC=CCC3)nc2n(C)c1=O (stereo unspecified) | 107% (inactive)
COc1cc2cc(Oc3ccc(NC(=O)c4cc(C(F)(F)F)cc(C(F)(F)F)c4)cc3)c(C)nc2cc1OC | 22.8% (inactive)
O=C(c1ccc(O)cc1)[C@@H]1CN[C@@]2(C(=O)Nc3ccccc32)[C@H]1c1ccc(F)cc1 | 97.5% (inactive)
Nc1nc2ccc(CNc3ccc(C(=O)NC(CC(=O)O)C(=O)O)cc3)cc2c(=O)[nH]1 (stereo unspecified) | 81.6% (inactive)
COc1ccc(C2CC(c3ccc4ccccc4c3)=NN2/C=C2\SC(=S)N(NC(=O)Cc3ccccc3Nc3c(Cl)cccc3Cl)C2=O)cc1 (stereo unspecified) | 7.11% (active)
COc1cc(/C=C/C(=O)/C=C(O)/C=C/c2ccc(OC(=O)C34CC5CC(CC(C5)C3)C4)c(OC)c2)ccc1OC(=O)C12CC3CC(CC(C3)C1)C2 | 108% (inactive)
COc1cc(C=C2C(=O)N(C)C(=O)N(C)C2=O)cc(CN2CCCCC2)c1O | 104% (inactive)
Nc1nc2c(ncn2C2OC3COP(=O)(O)OC4C(COP(=O)(O)OC2C3O)OC(n2cnc3c(N)ncnc32)C4O)c(=O)[nH]1 (stereo unspecified) | 116% (inactive)
CC[N+](CC)=c1cc2oc3cc(N(C)C)ccc3nc-2cc1C | -14% (active)
CC[C@@]1(O)C(=O)OCc2c1cc1n(c2=O)Cc2c-1nc1ccccc1c2/C=N/OC(C)(C)C | -44.5% (active)
COC(=O)C1CN(S(=O)(=O)/N=C2\NC(=O)NC2=C(Cl)Cl)C1 | 72.5% (inactive)
COc1ccc(Cn2cc3c(c2-c2cc(OC)c(OC)c(OC)c2)CCCc2cnoc2-3)cc1 | 48.6% (inactive)
N#C/C(=C\c1ccc(-c2ccc(Cl)cc2)o1)c1ccc(Cl)cc1 | 82.2% (inactive)
C[C@H]1[C@H](C)CC[C@]2(C(=O)NCCNCCN)CC[C@]3(C)C(=CC[C@@H]4[C@@]5(C)CCC(=O)C(C)(C)[C@@H]5CC[C@]43C)[C@H]12 | 34% (inactive)
O=c1c2ccccc2cc2n1CCN=C2c1ccccc1 | 98.4% (inactive)
Clc1nc(Nc2ccccc2)nc(Nc2ccccc2)n1 | 57.3% (inactive)

Reference: PubChem BioAssay (NCI)
